Data published in PubChem BioAssay (NCI).
This is part of a sample that, as a whole, favours compounds with a hit. Of some 79,000 tested, about 15% had one in any assay. No stated cut-off is given here; in the data, active means growth inhibition above about 70%; inactive means the rest. Where a SMILES comes first, the peptide text is derived from it. The star is where a group is joined. Boc = CC(C)(C)OC(=O)*; OtBu = CC(C)(C)O*

Assays:
[1] = NCI Yeast Anticancer Drug Screen. Data for the rad50 strain (AID 155);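 further: 0% = growth of vehicle-only cultures of the same strain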; conditions: S. cerevisiae rad50 strain growth inhibition; at 50.0 µM; active compounds read high
How it was run: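 Vehicle-treated cultures provide the reference for the growth inhibition reported for compound-exposed, repair-deficient yeast.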

[2] = NCI Yeast Anticancer Drug Screen. Data for the mec2-1 strain (AID 157); conditions: S. cerevisiae mec2-1 strain, at 50.0 µM, active compounds read high
How it was run: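 Test agents were screened against the mec2-1 yeast strain, with defined DNA repair or cell cycle alteration. Growth was scored as inhibition against vehicle-only controls.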

[3] = NCI Yeast Anticancer Drug Screen. Data for the sgs1 mgt1 strain (AID 161);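 further: 0% = growth of cultures given vehicle only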; conditions: S. cerevisiae sgs1 mgt1 strain, at 50.0 µM, active compounds read high
How it was run: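 Test agents were incubated with a DNA-repair-mutant yeast strain. Growth was then read and compared against vehicle-treated controls.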

[4] = NCI Yeast Anticancer Drug Screen. Data for the cln2 rad14 strain (AID 165);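 further: 0% = growth equal to vehicle treated cultures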; conditions: S. cerevisiae cln2 rad14 strain, at 50.0 µM, active compounds read high
How it was run: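 Growth of compound-exposed yeast (cln2 rad14 genotype) measured and expressed as inhibition relative to vehicle.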

[5] = NCI Yeast Anticancer Drug Screen. Data for the bub3 strain (AID 167); conditions: S. cerevisiae bub3 mutant strain, at 50.0 µM, active compounds read high
How it was run: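 Mutant yeast screening strain plus compound; vehicle-treated cultures serve as the 0% inhibition reference.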

[6] = NCI Yeast Anticancer Drug Screen. Data for the mlh1 rad18 strain (AID 175); conditions: S. cerevisiae mlh1 rad18 strain growth inhibition; at 50.0 µM; active compounds read high
How it was run: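 In this whole-cell yeast screen, a strain with altered DNA damage repair is challenged with compound, and its growth is measured against matched vehicle-treated controls.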

Measured: growth inhibition

NNC(=S)N/N=C(/C(=O)Nc1cc(Cl)ccc1Cl)C1C(=O)Nc2ccccc2S1=O (configuration not stated)
inactive: [1] -21.8% | [2] -32.6% | [3] -5.1% | [4] -28.6% | [5] -6.6% | [6] -0.35%

Cc1ccccc1-c1nnc(-c2ccc3ccccc3c2)o1
inactive: [1] 7.3% | [2] -4.25% | [3] -4.65% | [4] -36.5% | [5] 1.05% | [6] -1.05%

OC(COc1ccccc1)COc1ccccc1
inactive: [1] 1.35% | [2] 2.45% | [3] 16.4% | [4] -18.7% | [5] 8.1% | [6] 3.1%

O=C(/C=C\c1ccccc1)C(C(=O)/C=C/c1ccccc1)C(=O)c1ccccc1 (configuration not stated)
inactive: [1] -1.5% | [2] -3.05% | [3] 3.15% | [4] 14.9% | [5] -1.25% | [6] 32.8%

Cc1cc(/C=C2\SC(=S)NC2=O)cc(C)c1O
inactive: [1] 1.65% | [2] 0.8% | [3] 24.6% | [4] 13.1% | [5] 22.8% | [6] 13.7%

C/C(=N\Nc1ccc([N+](=O)[O-])cc1)C(=O)N(C)Nc1ccccc1
inactive: [1] -6% | [2] -54.2% | [3] -38% | [4] -5.7% | [5] -59.7% | [6] -5.4%

ClCCOCCOc1ccccc1Cl
inactive: [1] -24% | [2] -13.8% | [3] -8.1% | [4] -9.95% | [5] -22.1% | [6] -7%

CC(O)(c1ccccc1)C1CC1 (configuration not stated)
inactive: [1] -1.55% | [2] -29.2% | [3] -16.7% | [4] -0.65% | [5] -16.1% | [6] -4.05%

CCSc1[nH]c(NC(=NC(C)C)NC(=O)c2ccccc2)c(C(N)=O)c1C(N)=O
inactive: [1] 2.75% | [2] 1.35% | [3] 0.8% | [4] 9.3% | [5] -4.75% | [6] 18.6%

COc1ccc(CNc2nc3ccccc3nc2C(=O)O)cc1OC
inactive: [1] 1.9% | [2] 18.6% | [3] 4.4% | [4] 7.25% | [5] 9% | [6] -12.5%

OCCSCCCSCCO
inactive: [1] 17.9% | [2] -4.8% | [3] -23% | [4] 3.5% | [5] 1.1% | [6] -4.8%

ONc1ccccc1
inactive: [1] 15.3% | [2] 6.1% | [3] 11.8% | [4] 16.7% | [5] 28.1% | [6] 16.6%

CC(C)(C)OC(=O)CC(NC(=O)OC(C)(C)C)C(=O)NC(Cc1ccccc1)C(N)=O (configuration not stated) (Boc-Asp(OtBu)-Phe-NH2; configuration not given here)
inactive: [1] -23.1% | [2] 6.85% | [3] -3.85% | [4] 35.5% | [5] 13.5% | [6] -11.3%

O=C1c2ccccc2N2Oc3ccccc3C12c1ccccc1 (configuration not stated)
inactive: [1] -3.45% | [2] -13.2% | [3] -16% | [4] 0.55% | [5] -21.2% | [6] 18.8%

COC1=CC(=O)[C@H]2[C@H](C)C(c3ccccc3)[C@@]2(C)C1=O (some centres not stated)
inactive: [1] -21.5% | [2] -1.5% | [3] -16.6% | [4] 2.1% | [5] -0.05% | [6] -20.2%

Nc1nc(N)c2c(n1)NCN(OCCOc1ccc(Cl)cc1Cl)C2
inactive: [1] 1.1% | [2] 3% | [3] 9.15% | [4] -26.8% | [5] -14.8% | [6] 9.8%

NC(=S)N/N=C\c1nccc2ccc(N)cc12
inactive: [1] 36% | [2] -0.8% | [3] 3.1% | [4] -46.8% | [5] -5.8% | [6] 4.9%

Cc1cn(C2CC(N(C)O)C(CO)O2)c(=O)[nH]c1=O (configuration not stated)
inactive: [1] -16.8% | [2] -27% | [3] -8.15% | [4] -34.7% | [5] -12.3% | [6] -58.9%

O=C1OC(c2ccccc2)(c2ccccc2)CC1c1ccccc1 (configuration not stated)
inactive: [1] 9.05% | [2] 7.5% | [3] 12.8% | [4] -44% | [5] -4.25% | [6] 20.7%

O=C(O)c1ccc2ccccc2c1C(=O)c1ccc(F)cc1
inactive: [1] 10.1% | [2] -1.6% | [3] 17.9% | [4] 18.3% | [5] 20.3% | [6] 3.1%

O=C(CCCCCCC(=O)C[N+]12CCC(CC1)C(O)C2)C[N+]12CCC(CC1)C(O)C2 (configuration not stated)
inactive: [1] 39.1% | [2] 4.2% | [3] 21.1% | [4] 0.5% | [5] 3.6% | [6] 15.6%

Cc1c[n+]2c(C)cccc2n1C
inactive: [1] 10.9% | [2] 27.9% | [3] 27.1% | [4] -26.2% | [5] -8.05% | [6] 3.65%

Cc1ccc(C(=O)Oc2ccccc2)cc1
inactive: [1] -3.35% | [2] -5.1% | [3] -11.7% | [4] -34.2% | [5] -7.2% | [6] -20%

O=C(Nc1ccc(S(=O)(=O)N2CCCCC2)cc1)OC1CCCCC1
inactive: [1] 16.4% | [2] 3.75% | [3] -4.2% | [4] 23.6% | [5] 30.9% | [6] -5.45%

CCOCCOC(=O)c1ccc(C(C)C)cc1
inactive: [1] 4.9% | [2] 1.75% | [3] 7.8% | [4] -12.8% | [5] 5.25% | [6] 3.5%

CCOC(=O)c1ccc2c(c1)CCC(C)(C)O2
inactive: [1] -5.55% | [2] -4.8% | [3] 7.3% | [4] -13.9% | [5] 11.5% | [6] -7.15%

O=P(O)(O)c1ccc(I)cc1
inactive: [1] 10.5% | [2] -30.6% | [3] -12.4% | [4] 0.75% | [5] -20.3% | [6] -5.9%

O=C(Nc1ccc(Cl)cc1)Nc1nnc2nc(C(C(=O)c3cccs3)c3nc4nnc(NC(=O)Nc5ccc(Cl)cc5)n4[nH]c3=O)c(=O)[nH]n12
inactive: [1] 1.55% | [2] 12.2% | [3] 0.1% | [4] 15.8% | [5] 0.05% | [6] -13.8%

COc1cc(C(=O)NC(CCN)(c2ccccc2)c2ccccc2)cc(OC)c1OC
inactive: [1] -2.55% | [2] 30.4% | [3] 14.4% | [4] 10.4% | [5] 43.2% | [6] 29.8%

CCCCCCCCCCCCCCCCCC(=O)N/N=C/c1cc(OC)ccc1OC
inactive: [1] 1.55% | [2] 0.05% | [3] -0.05% | [4] -25.2% | [5] -0.6% | [6] -28.9%

NC(=O)c1csc(C2OC(CO)CC2O)n1 (configuration not stated)
inactive: [1] 4.55% | [2] -2.95% | [3] -2.45% | [4] -6% | [5] 0.2% | [6] -2.1%

O=Nc1ccc(Cl)cc1
inactive: [1] -7.1% | [2] 28.9% | [3] -10.3% | [4] 7.15% | [5] 14.9% | [6] 8.45%

CN1NC2=NCCN=C3NN(C)C(=NCCN=C1S2)S3
inactive: [1] -6.5% | [2] -10.1% | [3] -43.3% | [4] 9.15% | [5] -44.1% | [6] -36.2%

CC(C)CNC(=S)N/N=C/C=C/c1ccc([N+](=O)[O-])cc1
inactive: [1] 4.2% | [2] 10.4% | [3] 23.4% | [4] -16.7% | [5] 2.7% | [6] 23.3%

CN(C)CCCNc1ccc([N+](=O)[O-])c2nc3ccccc3c(N)c12
inactive: [1] -2.1% | [2] -64.7% | [3] 6.45% | [4] -0.5% | [5] -11.4% | [6] 65.6%

CCNC(C(=O)O)C1CCCCC1 (configuration not stated)
inactive: [1] -6.45% | [2] -2.95% | [3] -1.65% | [4] 8.5% | [5] -0.8% | [6] -1.25%

CC(C)(C)C(=O)C(=O)O
inactive: [1] 19.9% | [2] -13.2% | [3] -3.7% | [4] 1.15% | [5] -8.5% | [6] 14.6%

Cc1ccc(NC(=O)CC(=O)n2nc(-c3ccccc3)c(N=Nc3ccc(Cl)cc3)c2-c2ccccc2)cc1
inactive: [1] 9.95% | [2] 4% | [3] 13.9% | [4] 22.7% | [5] 46% | [6] 37.7%

CCCCN(CCCC)C(=N)c1cccc(OC)c1
inactive: [1] -7.9% | [2] -13.4% | [3] -7.35% | [4] -15.3% | [5] 2.75% | [6] -17.9%

CCOC(=O)NN(C(=O)OCC)C(=C(C1=CCCCC1)N1CCOCC1)N(NC(=O)OCC)C(=O)OCC
inactive: [1] -14.4% | [2] 4.25% | [3] 3.3% | [4] 1.9% | [5] -4.8% | [6] -6.5%

O=C1C(/C=N\C(=S)NCc2ccccc2)=C(O)c2ccccc21
inactive: [1] -31.9% | [2] -30.2% | [3] -27.1% | [4] 15.7% | [5] -3.45% | [6] -7.05%

COc1ccc(OC)c(N=Nc2cc(OC)ccc2OC)c1
inactive: [1] -13.6% | [2] -7.8% | [3] 1.1% | [4] -13.8% | [5] 3.3% | [6] -11.9%
